Data on 95 molecules can be found in PubChem BioAssay AID1566 (Sanford-Burnham Center for Chemical Genomics, 2009).

Molecules are shown by their SMILES. The campaign covered roughly 290,000 compounds. About 1,800 (0.62%) were called active. Many of the other results were omitted from the sample, so actives are more common in it than they were. Unmarked numbers belong to inactive results. No stated cut-off is given here; in the data, active means inhibition above about 50%; inactive means the rest.

This assay is described as follows: NOD2 signaling inhibitors, cell-based, luminescence, uHTS, HEK293 (AID 1566). The following applies: HEK293 NOD2/NF-kB luciferase reporter, at 4 µM, stronger effect = higher value.
In the case of `Cc1cc(C(=O)NCc2cccs2)ccc1[N+](=O)[O-]`, the inhibition was 0.2%. As for `NC(=O)c1ccc(NC(=O)Cc2csc(-c3ccccc3)n2)cc1`, the figure is 8%; as for `CC(C)Nc1ncnc2ccc(Br)cc12`, 43%; as for `O=C1C=C(c2ccccc2)C[C@H](c2cccs2)[C@H]1n1cnc([N+](=O)[O-])c1`, 3.4%. The figure for `CCOCCCNS(=O)(=O)c1ccc(NC(=O)c2ccccc2)cc1` is 11.3%; for `O=C(O)c1cccc(-c2ccc(/C=C3/SC(=Nc4ccccc4)N(Cc4cccnc4)C3=O)o2)c1` it is 53.1% (active); for `O=c1c(Cl)c(N2CCOCC2)cnn1-c1nc2ccccc2[nH]1` it is -110%. Regarding `CCCc1cc(=O)oc2cc(OCC(=O)NCc3ccccn3)ccc12`, the inhibition is 8.8%. In the case of `Cc1ccc(COc2ccc(-c3nnco3)cc2)cc1`, the inhibition was -78.6%. On to `COCCn1c(C)cc(C(=O)COc2cccnc2[N+](=O)[O-])c1C`, for which the inhibition is 4.6%. For `COc1ccnc(Oc2ccccc2)c1C(=O)N/C=N/OCc1ccccc1F`, the inhibition is 2.7%. The figure for `COc1ccc(-c2noc(-c3ccoc3C)n2)cc1` is -47.8%; for `CC1CCCC(NCC(O)COC(c2ccc(F)cc2)c2ccc(F)cc2)C1C` (stereo not given) it is 0.7%; for `COCc1cc(C)nc(SCC(=O)Nc2ccc(N3CCOCC3)cc2)c1C#N` it is 5%. For `C/C(Cn1nnc([N+](=O)[O-])n1)=N\NC(=O)c1ccc(O)cc1`, the inhibition is 37.7%.

Regarding `Cc1cc(C=C2C(=O)c3ccccc3C2=O)c(C)n1-c1cccc(C(=O)O)c1`, the inhibition is -11.1%. On to `O=C(C1=C(O)C(=O)N(c2nccs2)C1c1ccccc1)c1cc2ccccc2o1` (stereo not given), for which the inhibition was -20.5%. Turning to `Cc1cc(-c2ccccc2)nc(Cl)c1C#N`, the inhibition was 17.2%. For `Cc1occc1-c1nnc(SCC(=O)O)n1-c1ccccc1`, the inhibition was -13.8%. For the molecule `O=C(COc1ccc(Cl)cc1Cl)Nc1ccc(Cl)cn1`, the inhibition is -209%. For `O=C(NCC1CCCN(C(=O)NCc2ccccc2)C1)c1ccc2c(c1)OCO2` (stereo not given), the inhibition was -0.6%. For `COc1ccc(CNc2ncnc3c2[nH]c2ccccc23)cc1`, the inhibition is 23.3%. As for `COc1ccc(-c2cn3c(C)c(C(=O)N4CCN(c5ccccc5F)CC4)sc3n2)cc1`, the figure is 25.5%; as for `O=C(O)COc1ccc(-c2nccc(-c3cccs3)n2)cc1`, 55.9% (active). Take `Fc1ccc2nc(Nc3nc4c(F)cc(F)cc4s3)sc2c1`: the inhibition was -36.7%.

For `CC(C)(C)C(=O)Nc1cc2nn(-c3ccccc3)nc2cc1Cl`, the inhibition is 76.2% (active). In the case of `COc1ccc(S(=O)(=O)N(C)c2ccc(C(=O)N3CCN(c4ccccc4)CC3)cc2)cc1OC`, the inhibition was 7.6%. With `COc1cccc(C(=O)NNC(=O)C(=O)Nc2ccc(C)c(Cl)c2)c1`, the inhibition was 78.2% (active). Regarding `CCCc1cc(=O)n2nc(N3CCC(C(=O)N4CCN(c5ccc(OC)cc5)CC4)CC3)sc2n1`, the inhibition was 62.2% (active). As for `CC1(C)Cc2c(c(-c3ccco3)nc3sc4c(NCCO)ncnc4c23)CO1`, the figure is 16.6%; as for `CCCn1c(=O)c(Cc2ccccc2)c(O)c2ccccc21`, 6.4%; as for `COc1cccc(N(CC(=O)NC2CCCC2)C(=O)CCC(=O)Nc2cc(C)on2)c1`, 2.5%. In the case of `COc1ccc(N2C(=O)c3ccccc3NC23CCC(C)CC3)cc1` (stereo not given), the inhibition is -58.1%. Turning to `c1ccc(-c2nc(-c3ccccn3)no2)cc1`, the inhibition was 20.1%. As to `NC(=O)CSc1nnc(-c2ccccc2Br)n1-c1cccc(C(F)(F)F)c1`, the inhibition is 5.9%. As for `COc1cc(NC(=O)C2CCCCC2)c2ncccc2c1`, the inhibition is 7.2%. As for `COC(=O)C(C)Oc1ccc(-c2nccc(-c3cccs3)n2)cc1` (stereo not given), the inhibition was -13.1%. `Cc1[nH]n(-c2cccc(Cl)c2)c(=O)c1-c1ccccc1`: the inhibition is 17.3%.

For `O=C(CN1C(=O)NC2(CCCC2)C1=O)N1CCN(S(=O)(=O)c2ccccc2Br)CC1`, the inhibition is 3.9%. Regarding `CCOC(=O)c1ccc(NC(=O)c2ccc(NC(=O)C3CCCO3)cc2)cc1` (stereo not given), the inhibition was 51.3% (active). The figure for `CC(C)C(c1nnnn1C1CCCCC1)N1CCOCC1` (stereo not given) is 0.1%; for `Cn1nccc1C(=O)NC1CCCc2c1cnn2-c1cc(F)cc(F)c1` (stereo not given) it is 30.4%; for `Cn1ccnc1C(=O)c1ccc(S(=O)(=O)N2CCCC2)cc1` it is 14.8%. As for `Cc1cc(/C=C2\SC(=O)N(C)C2=O)c(C)n1-c1ccc(O)cc1`, the figure is 0.7%.

Take `Nc1nc(N2CCCCC2)nc2ccccc12`: the inhibition is -20.9%.

Turning to `Cc1ccc(CC(=O)Nc2ccc(C(=O)N3CCCCC3)cc2)cc1`, the inhibition is 0.3%. As for `CCC/C(=N\NC(=O)CNC(=O)/C=C/c1ccco1)c1ccccc1`, the figure is 6.6%. Consider `COc1ccc(-c2nnc(SCC(=O)NC3CCCCC3)o2)cc1`, for which the inhibition was 6%.

With `C=CCn1c(-c2cccn(Cc3ccc(Cl)cc3)c2=O)n[nH]c1=S`, the inhibition is 50.3% (active).

Take `COc1ccc(S(=O)(=O)N2CCN(C3CCCC(C)C3)CC2)cc1` (stereo not given): the inhibition is -12.3%. In the case of `COc1ccc(-c2cc(-c3ccc(Cl)cc3)c(C#N)c(SCC(=O)O)n2)cc1`, the inhibition was 62.5% (active). Regarding `Cc1sc2nc3c(C(=O)N4CCN(c5ccccn5)CC4)cccn3c(=O)c2c1C`, the inhibition was 3.3%. `Cc1ccc(NC(=O)Nc2cnc3ccccc3c2)cc1`: the inhibition was -175%. As for `Cc1ccc(C23CC4CC(CC(NC(=O)NC(C)(C)CO)(C4)C2)C3)cc1`, the inhibition was -8.2%. Consider `Cc1nc(N2CCN(C(=O)CCC(=O)O)CC2)c2c(C)c(C)sc2n1`, for which the inhibition is 13.1%.

With `O=C(O)c1ccc2c(c1)CCC2`, the inhibition was 25.5%.

Regarding `CC(C)(C)C1=CC(=O)C(N2CCOCC2)=CC1=O`, the inhibition is 14.9%. The figure for `COc1cc(NS(=O)(=O)c2ccc(N/C=C(\C=O)c3nc4ccccc4o3)cc2)nc(OC)n1` is 11%; for `N#CC12CCCCC1CC1CCCCC1(C#N)N2N` (stereo not given) it is 1.8%. As for `COc1ccc(-n2c(C)cc(/C=C3\SC(=S)NC3=O)c2C)cc1`, the inhibition is -195%. Take `Cc1cc(C(=O)COC(=O)c2ccccc2NCCO)c(C)n1CC1CCCO1` (stereo not given): the inhibition was -4.6%. Take `Cc1cc(=O)[nH]c2ccc(S(=O)(=O)Nc3ccccc3)cc12`: the inhibition was 4.4%.

`Nc1ccc2c(c1)N=[N+]([O-])c1cc(N)ccc1C2`: the inhibition is 4.2%. As for `Cc1ccc(C)c(N(C)C(=O)c2cc3c(=O)[nH]c4ccc(C)cc4c3s2)c1`, the inhibition was -16%. For the molecule `O=C1CCCN2N=C(SCC(=O)Nc3cccc(C(F)(F)F)c3)SC2=N1`, the inhibition is 58.1% (active). Regarding `O=C(c1ccccc1)c1coc2c1C(=O)c1ccccc1C2=O`, the inhibition was 28.9%. Consider `O=C(c1ccc(Cn2c(=O)[nH]c3ccccc3c2=O)cc1)N1CCN(c2ccccn2)CC1`, for which the inhibition was 15.4%. For `COc1ccccc1CCNC(=O)Nc1cccc([N+](=O)[O-])c1`, the inhibition was 13.6%. Regarding `O=c1c2ccccc2c(C=Nc2ccc(S(=O)(=O)N3CCCCC3)cc2)c(O)n1-c1ccc(Cl)cn1`, the inhibition was -6.9%. For `COc1ccc(-c2nn(-c3ccccc3)cc2/C=N/N2C(=O)CSC2=S)cc1`, the inhibition is 51.5% (active). Consider `COc1ccc(NC(=O)CS(=O)(=O)c2cn(CC(=O)N3CCCC3)c3ccccc23)c(OC)c1`, for which the inhibition is -10.2%. As for `Cc1cc(C=C2C(=O)c3ccccc3C2=O)c(C)n1-c1ccc(Cl)cc1`, the figure is 19.2%; as for `C=CCSc1nc2ccccc2n1Cc1nnc(-c2cccs2)o1`, 8.9%; as for `CCN1CCN(C2=C(NS(=O)(=O)c3ccccc3)C(=O)c3ccccc3C2=O)CC1`, 18.2%.

For the molecule `CCC1(CC)NC(=O)N(CC(=O)NC(=O)NCc2ccccc2)C1=O`, the inhibition is -0.6%. For the molecule `CCOC(=O)c1c(NC(=O)CSc2nc3ccccc3c(=O)n2-c2ccc(F)cc2)sc(C(C)=O)c1C`, the inhibition was -19.4%. On to `COc1ccc(-c2nnc3sc(C4CCCCC4)nn23)cc1OC`, for which the inhibition is 13.6%. As for `C=CCc1ccccc1OCC(=O)O`, the figure is -5.4%. As for `Cc1cc(C(=O)CN2C(=O)c3ccccc3C2=O)c(C)n1Cc1cccs1`, the inhibition was 19%. For `CCCOc1ccc(/C=N/Nc2ccccc2[N+](=O)[O-])c(O)c1`, the inhibition was 42.2%. On to `COc1cccc(/C=N/NC(=O)C[n+]2ccccc2)c1O`, for which the inhibition was 1%. Consider `CCOC(=O)C1CCN(C(=O)COC(=O)c2ccc(Br)o2)CC1`, for which the inhibition was 20.2%. `COc1ccc(-c2nsc3c(N4CCCCC4C)ncnc23)cc1` (stereo not given): the inhibition is 86% (active). For `Cc1cc(C)c2nc(Cl)c(CN(Cc3ccco3)C(=O)Nc3ccccc3C)cc2c1`, the inhibition is -17.6%.

`Cc1nc(SCC(=O)N2CCCc3ccccc32)c2oc3ccccc3c2n1`: the inhibition was -6.5%.

As for `O=C(NN/C(=N/S(=O)(=O)c1ccc(Cl)cc1)c1ccccc1)c1cccc(Cl)c1`, the inhibition is -51.7%. As to `CC1Cc2ccccc2N1S(=O)(=O)c1cccc(C(=O)OCC(=O)NC2CCS(=O)(=O)C2)c1` (stereo not given), the inhibition is -8.8%.

As for `CCN(CC(=O)Nc1c(F)cccc1F)C(=O)CCc1c[nH]c2ccccc12`, the inhibition was -24.9%. As for `Cc1ccc(C(=O)OCc2cc3ccccc3[nH]c2=O)cc1`, the figure is 3.6%. For `CCOC(=O)N1CCN(S(=O)(=O)N2CCCC(C(=O)NCCCN3CC(C)CC(C)C3)C2)CC1` (stereo not given), the inhibition was -13.2%.

As for `CC(C)CN1CCNC(=O)C1CC(=O)NCCCN1CCCc2ccccc21` (stereo not given), the inhibition is 3%. Consider `c1ccc(CCSc2nccn2-c2ccccc2)cc1`, for which the inhibition was -141%.

With `CC(C)CC(=O)Nc1cccc(C(C)O)c1` (stereo not given), the inhibition is -0.6%. The figure for `COc1cc(CC(=O)NCC2CCCCC2)cc(OC)c1OC` is -1.9%; for `Cc1ccc(NS(=O)(=O)c2c(C)nc3sccn3c2=O)cc1C` it is 12.9%.
